# Measured values from publication PMC4336329 (PLoS ONE, 2015).
# Screen size: about 310,000 compounds; about 14,000 (4.5%) showed an effect of 50% or more. Effects have a minus sign here. This is one part of a sample in which strong results are shown more often than they occur.
# Target: human ether-à-go-go-related gene (hERG) potassium channel (human, UniProt Q12809)
# Assay: primary screen, population patch clamp on CHO cells stably expressing hERG; higher = less effect of the substance
# 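Further: peak tail current of the secondary pulse compared with the same well before compound.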
# Chain of human ether-à-go-go-related gene (hERG) potassium channel (Q12809 whole entry, looked up): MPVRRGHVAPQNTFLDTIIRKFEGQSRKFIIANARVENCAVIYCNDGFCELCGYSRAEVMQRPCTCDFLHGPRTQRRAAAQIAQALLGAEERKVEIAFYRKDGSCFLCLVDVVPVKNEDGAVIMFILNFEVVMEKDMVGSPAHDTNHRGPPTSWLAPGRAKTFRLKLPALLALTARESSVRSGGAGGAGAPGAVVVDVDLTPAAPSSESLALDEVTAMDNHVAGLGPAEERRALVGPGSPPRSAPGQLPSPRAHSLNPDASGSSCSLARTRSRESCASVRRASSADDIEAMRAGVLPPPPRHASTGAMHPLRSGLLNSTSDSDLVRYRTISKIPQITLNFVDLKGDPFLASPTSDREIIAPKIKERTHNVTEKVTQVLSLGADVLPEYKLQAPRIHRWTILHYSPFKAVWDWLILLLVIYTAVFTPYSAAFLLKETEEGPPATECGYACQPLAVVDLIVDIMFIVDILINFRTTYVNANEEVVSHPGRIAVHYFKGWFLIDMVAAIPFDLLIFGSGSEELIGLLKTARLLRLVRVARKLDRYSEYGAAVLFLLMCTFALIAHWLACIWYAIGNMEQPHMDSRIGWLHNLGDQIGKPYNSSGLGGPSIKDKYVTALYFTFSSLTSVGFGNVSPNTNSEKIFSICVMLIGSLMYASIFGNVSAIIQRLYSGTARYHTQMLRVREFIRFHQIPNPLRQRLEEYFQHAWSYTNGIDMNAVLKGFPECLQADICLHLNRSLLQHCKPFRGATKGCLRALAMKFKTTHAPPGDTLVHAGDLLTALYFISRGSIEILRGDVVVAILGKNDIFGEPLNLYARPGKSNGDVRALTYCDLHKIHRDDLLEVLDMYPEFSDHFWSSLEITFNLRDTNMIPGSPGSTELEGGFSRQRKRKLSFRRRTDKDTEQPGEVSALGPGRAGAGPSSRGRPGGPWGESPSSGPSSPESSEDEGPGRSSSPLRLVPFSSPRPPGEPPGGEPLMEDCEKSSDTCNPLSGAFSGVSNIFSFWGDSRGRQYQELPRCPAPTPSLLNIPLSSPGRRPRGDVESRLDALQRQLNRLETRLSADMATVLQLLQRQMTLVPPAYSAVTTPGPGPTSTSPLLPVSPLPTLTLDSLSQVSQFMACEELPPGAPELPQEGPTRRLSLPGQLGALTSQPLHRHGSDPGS
row,Compound,"hERG current change (%, negative = inhibition) at 10uM [%]"
1,Cn1c(C(=O)NCCC2=CCCCC2)cc2c(=O)n3ccccc3nc21,19.7
2,COc1ccccc1N1CCN(Cc2cn[nH]c2-c2ccc(F)cc2)CC1,-55.3
3,BrC(/C=C\c1ccccc1)=N/Nc1nc(N2CCOCC2)nc(N2CCOCC2)n1,-39
4,N=c1c(C(=O)NCC2CCCO2)cc2c(=O)n3ccccc3nc2n1Cc1ccccc1Cl (centres unmarked),-67.9
5,CCn1c(N)[n+](CC(=O)Nc2ccc(SC(F)F)cc2)c2ccccc21.[Cl-],-78.4
6,O=[N+]([O-])c1ccc(S(=O)(=O)NCC(c2cccnc2)N2CCOCC2)cc1 (centres unmarked),-22
7,CC1CCN(c2ccc3nnc(CCC(=O)NC(C)C)n3n2)CC1,2.67
8,O=S(=O)(NC1CCCCC1NS(=O)(=O)c1ccc(F)cc1)c1ccc(F)cc1 (centres unmarked),-5.29
9,COc1ccccc1NC(=O)CN1CCC(n2nnc3cc(F)ccc32)CC1,-55.4
10,COC(=O)Nc1nc(-c2ccc(F)cc2)c(C)s1,14.5
11,N#Cc1c(N)nc2c(c1N)CC(COc1ccccc1)O2 (centres unmarked),-6.98
12,O=S(=O)(c1ccc(Br)cc1)N1CCN(c2ccc3nnc(-c4ccccc4)n3n2)CC1,-32
13,COc1ccc(S(=O)(=O)N2CCOCC2)cc1N(C)S(=O)(=O)c1ccc(C)cc1,0.666
14,CCC(=O)c1ccc(N2CCN(C(=O)COc3ccc(F)cc3)CC2)c(F)c1,-73.4
15,Cc1ccc2c(c1)N(CC(=O)N1CCCc3ccccc31)C(=O)CO2,-8.16
16,O=C(NCCCc1ccncc1)C1CCC(=O)N(Cc2ccc(Cl)cc2)C1 (centres unmarked),-61.1
17,C=CCNC(=O)C1CCN(c2nc(C)cc(-c3ccccc3)n2)CC1,-51.3
18,CCN(CC(=O)NCc1ccc(Cl)cc1)C(=O)CSc1cc(C)ccc1C,-47.5
19,CCCN1C2=NCCCN2c2ccccc21.Cl,-9.58
20,NS(=O)(=O)c1ccc(CNC(=S)NCc2ccc(F)cc2)cc1,9.61
21,COc1cc(/C=N/Nc2nc(N3CCCC3)nc(N3CCCC3)n2)ccc1O,-37.7
22,CCCNC(=O)C1CC2Cn3c(nc4ccccc43)C2N1C (centres unmarked),12.8
23,COC(=O)c1ccccc1S(=O)(=O)N1CCC(C(=O)N2CCC2)CC1,3.96

row,Compound,"hERG current change (%, negative = inhibition) at 10uM [%]"
1,O=c1[nH]c2ccccc2cc1CN(c1ccccc1)S(=O)(=O)c1ccccc1,0.56
2,Cc1nn(CCC(=O)NNC(=S)NCC(C)C)c(C)c1Br,14
3,COc1ccc(-c2nsc3c(N4CCN(C(=O)c5ccco5)CC4)ncnc23)cc1,10.9
4,CC(N=Cc1cc([N+](=O)[O-])ccc1O)c1ccccc1 (centres unmarked),11.7
5,COc1ccc(C(=O)N2CCN(S(=O)(=O)c3ccc(F)cc3)CC2)cc1OC,10.9
6,Cc1cnc(NC(=O)C2(c3ccccc3)CC2)s1,7.07
7,CNC(=S)NNC(=O)Cc1ccc(O)cc1,-3.23
8,O=C(c1ccc(N2CCN(C(=O)c3cccc(F)c3)CC2)cc1)c1cccc(F)c1,-12.5
9,N#Cc1c(N)oc(-c2ccco2)c1-c1ccco1,1.98
10,Cc1cc(C)c2c(=O)[nH]n(C(C)C)c2n1,7.27
11,O=C(c1ccc(-n2cccc2)cc1)N1CCN(Cc2ccccc2)CC1,-81.1
12,COc1cccc(/C=C/C(=O)Nc2ccc3[nH]c(=O)[nH]c3c2)c1,7.9
13,O=[N+]([O-])c1ccc(-n2nnnc2-c2ccccc2)cc1,-21.3
14,COC(=O)c1[nH]c2ccc(Br)cc2c1NC(=O)CN1CCN(C2CCCCC2)CC1,-78.7
15,c1ccc(CN2CCN(c3nc4ccccc4s3)CC2)cc1,11.8
16,Cc1ccc(C)c(N(CC(=O)NC2CCCC2)S(=O)(=O)c2ccccc2)c1,19.9
17,O=C(CN1CCN(S(=O)(=O)c2ccc(Br)cc2)CC1)c1ccc(O)c(O)c1,-76.8
18,COc1ccc2ccc(O)c(CN3CCN(S(=O)(=O)c4cc([N+](=O)[O-])ccc4C)CC3)c2c1,-4.29
19,O=C(Nc1c(F)cc(F)cc1Br)c1cccnc1,8.61
20,O=C(NCCCNC(=O)c1ccc(F)cc1)c1ccc(F)cc1,7.81
21,Cc1ccc(N2CC(C(=O)NCc3ccccn3)CC2=O)cc1 (centres unmarked),5.36
22,Cc1n[nH]c(C)c1N1C(=O)c2cccc3c(N4CCCCCC4)ccc(c23)C1=O,-21.5
23,COC(C(=O)Nc1ccc(S(=O)(=O)Nc2ccc(F)cc2)cc1)c1ccccc1 (centres unmarked),0.504

row,Compound,"hERG current change (%, negative = inhibition) at 10uM [%]"
1,CC(C)N(C(=O)c1ccc2nc(-c3ccccc3)c(-c3ccccc3)nc2c1)C(C)C,-4.73
2,CC(C)n1c2ccccc2c2cc([N+](=O)[O-])ccc21,16.1
3,CC(C)NC[C@H](O)COc1ccc(CC(N)=O)cc1,12.8
4,CC1CCN(CCCOc2ccc(OCc3ccccc3)cc2)CC1.O=C(O)C(=O)O,-71.4
5,CCc1ccccc1NC(=S)N(CCCN1CCOCC1)Cc1cccs1,-53.5
6,CC(C)CN(C(=O)CSc1nn(-c2ccc(Cl)cc2)c(=S)s1)C1CCS(=O)(=O)C1 (centres unmarked),-20.1
7,CCC(=O)N1CCN(c2ccccc2NC(=O)c2ccc([N+](=O)[O-])o2)CC1,-69
8,O=C(COc1ccc(Br)cc1)N/N=C1/SCC(=O)N1Cc1ccco1,-59.8
9,CC(C)CN(C(=O)COC(=O)C1CC1)c1c(N)n(Cc2ccccc2)c(=O)[nH]c1=O,13
10,CN1CCN(C(=O)C2=C[C@H](c3coc4ccccc4c3=O)C[C@H](OCCCCO)O2)CC1,-20.3
11,Cn1c(=O)c2c(ncn2CC(=O)OCC(=O)Nc2ccccc2Cl)n(C)c1=O,4.46
12,COC(=O)c1[nH]c2ccc(Br)cc2c1NC(=O)C(C)N1CCN(C2CCCCC2)CC1 (centres unmarked),-78.2
13,O=C(COC(=O)c1cccnc1Nc1cccc(C(F)(F)F)c1)NCCN1C(=O)CSC1=O,-58.7
14,COc1ccc(-c2nc(CN3CCN(c4cc(C)nc(C)c4)CC3)c(C)o2)c2ccccc12,-73.6
15,COC(C[C@H]1O[C@H]1C(=O)[C@H](C)OCc1ccccc1)OC,14.5
16,Cc1ccc(NS(=O)(=O)c2ccc(CCC(=O)NCCCOC(C)C)cc2)cc1,4.27
17,O=C1CC(NC(=O)c2ccc(Cl)cc2)C(=O)N1 (centres unmarked),14.8
18,O=C(N1CCOCC1)N1CCC(n2nnc3cc(F)ccc32)CC1,-7.65
19,CCOC(=O)C1(CCc2ccccc2)CCN(Cc2ccn[nH]2)CC1,-72.5
20,Cc1ccc2c(c1)C1CN(C)CCC1N2C(=O)c1ccc(Br)o1 (centres unmarked),-38
21,O=C(CCN1CCOCC1)c1ccc(Cl)cc1,28.3
22,COc1ccc(NS(=O)(=O)c2cccc(C(=O)NNC(=O)CNC(=O)c3ccco3)c2)cc1,12.8
23,CCOc1ccc2[nH]c3nc(SCC(=O)NC4CCCC4)nnc3c2c1,14.1

row,Compound,"hERG current change (%, negative = inhibition) at 10uM [%]"
1,COCC(C)n1c(C)cc(C(=O)COC(=O)/C=C/c2cccc(F)c2)c1C (centres unmarked),-31.6
2,O=C(NNC(=O)c1cccc2ccccc12)c1ccccc1O,4.19
3,COc1ccc(OC)c(C(c2nnnn2Cc2ccccc2)N2CCN(C3CCCCC3)CC2)c1.Cl (centres unmarked),-53.9
4,CN(C)Cc1c(O)ccc2cc(-c3nc4ccccc4n3C)c(=O)oc12,10.2
5,Cc1c(NC(=O)c2cc3c(=O)n4ccccc4nc3s2)c(=O)n(-c2ccccc2)n1C,8.11
6,CCOC(=O)C1(Cc2ccccc2C)CCCN(Cc2ccc(NC(C)=O)cc2)C1 (centres unmarked),11.5
7,O=C(Nc1ccccc1-c1nc2ccccc2s1)C1=COCCO1,0.377
8,Cc1ccccc1C(=O)NC(=S)NCCC1=CCCCC1,13.4
9,Cc1ccc2oc(=O)c3cc(C(=O)NCCCN4CCCC(C)C4)sc3c2c1 (centres unmarked),-34.9
10,CSc1ccccc1C(=O)N1CCCC(CNC(=O)c2ccc(F)cc2)C1 (centres unmarked),15.3
11,CCCn1c(NC(=O)c2ccco2)nc2ccccc21,9.09
12,CCCCc1cc(=O)oc2cc(C)cc(O)c12,-17.2
13,COc1ccc(N2CCN(S(=O)(=O)/C=C/c3ccccc3)CC2)cc1,1.54
14,COc1cccc(-n2ccnc2SCC(=O)N2CCCc3ccccc32)c1,-10
15,CCOC(=O)C1C(=O)C=C(c2ccc(C)cc2)CC1c1ccco1 (centres unmarked),5.34
16,Cc1ccc(S(=O)(=O)N2CCC(C(=O)OCc3ccc([N+](=O)[O-])cc3)CC2)cc1,-69.8
17,Cc1ccc(NC(=O)[C@H](C)NC(=O)C2CCN(C(=O)[C@@H](N)CC(C)C)CC2)cc1.Cl,7.29
18,O=C(/C=C/c1ccc(O)cc1)c1ccc(O)cc1O,9.4
19,CCN1CCN(C(=O)C2COc3ccccc3O2)CC1 (centres unmarked),-7.48
20,N=c1c2c(-c3ccccc3)c(-c3ccccc3)oc2ncn1Cc1ccco1,0.861
21,Cc1nnc(N2CCC(C(=O)NC3CCC(C)CC3)CC2)c2nn(-c3ccc(Cl)cc3)c(C)c12 (centres unmarked),18.8
22,Cc1ccccc1NC(=O)c1[nH]cnc1C(=O)NN,9.21
23,COC(=O)c1[nH]c2ccccc2c1NC(=O)C(C)N1CC(C)OC(C)C1 (centres unmarked),5.31
